The record followed here is PubChem BioAssay (NCATS).

Results filed as inconclusive are left out. Unmarked numbers belong to inactive results. Active and inactive are the calls of the source. Calls follow the shape of the dose curve; as a rule, active = well fitted inhibition curve with a large enough effect; inconclusive = small, poorly fitted or top-dose-only effect; inactive = flat fitted curve, though single readings scatter. *1 amine or outer side, *2 acyl side, *3 side chain or, on linkers, in order; H or OH if unused. Where a SMILES comes first, the peptide text is derived from it. Bridges are numbered along the chain shown (N, C = ends). [ ]: non-standard residue; d: D form. The star is where a group is joined. ξ: configuration not given here. ξhTyr(3S-OH,4S-OH,3'-OSO3H) = NC(C(=O)O)[C@H](O)[C@@H](O)c1ccc(O)c(OS(=O)(=O)O)c1; Orn(4R-OH,5R-OH) = O=C([C@H](C[C@@H](O)[C@@H](O)N[*:3])N[*:1])[*:2]; X2 = CCCCCOc1ccc(-c2cc(-c3ccc(C(=O)*)cc3)no2)cc1; X3 = C[C@H]1CN([*:1])C(C(=O)[*:2])[C@H]1O; ξGln(3R-OH) = NC(=O)C[C@@H](O)C(N)C(=O)O; ξPro(4R-OH) = O=C(O)C1C[C@@H](O)CN1; ξThr(3R) = C[C@@H](O)C(N)C(=O)O
% is scaled to controls: 0 for no effect and ±100 for the full control effect.

For the assay, the system named is CRL-7250. Nature of the assay: Cytotoxic Profiling of Annotated Libraries Using Quantitative High-Throughput Screening (AID 1296008). Also: nearly all actives have a fitted effect of over 60% in size. As to conditions: Five cell lines viability, CellTiter-Glo ATP luminescence, 48-72 h; max response: hits give low values. The method in brief:
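Cells exposed to compounds for 48 or 72 hr at 37 degrees Celsius. Viability read as ATP-coupled luminescence with CellTiter-Glo after 10 min at room temperature.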
As for `C[C@@H]1O[C@@H](O[C@H]2[C@H](O[C@H]3[C@H](O[C@H]4CC[C@@]5(C)C(CC[C@]6(C)C5CC=C5[C@@H]7CC(C)(C)C[C@@H](O)[C@]7(C)CC[C@]56C)[C@@]4(C)CO)O[C@H](C(=O)O)[C@@H](O)[C@@H]3O)O[C@H](CO)[C@H](O)[C@@H]2O)[C@H](O)[C@H](O)[C@H]1O` (some centres undefined), the max response is 3.95%.

As to `OC[C@@]1(O)CO[C@@H](OC[C@H]2O[C@@H](OCc3ccccc3)[C@H](O)[C@@H](O)[C@@H]2O)[C@@H]1O`, the max response is 1.98%. As for `COc1ccc2c(c1)C=C1Cn3c-2c(C2CCCCC2)c2ccc(cc23)C(=O)NS(=O)(=O)N(C)CCOCCN(C)C1=O`, the max response is -49.9%.

With `CCNC(=O)C1CC(F)(c2ccc(CN3CCCC3)c(F)c2)C1` (centres undefined), the call was inactive. Regarding `CCC(=O)N1CCc2cc(OC)c(O)cc2C1`, the max response is -24.5%.

With `O=C(Cc1ccc(Cl)cc1)Nc1cnccc1C(=O)O`, the molecule was classed as inactive.

Regarding `O=C(O)C(Cc1ccccc1)NC(=O)C1CCCN1` (stereo not drawn) (H-Pro-Phe-OH; configuration not given here), the max response was -5.01%. Take `COc1c(C)c(OCC(O)C(C)(C)O)cc2c1CNC2=O` (centres undefined): the max response is 2.44%. As to `Cc1c(O)cc2c(c1O)COC1(O)CCCOC21` (centres undefined), the max response was -4.56%. As for `C[C@H]1[C@H](C)CC[C@]2(C(=O)OC3OC(CO)C(O)C(O)C3O)CC[C@]3(C(=O)O)C(=CCC4[C@@]5(C)CC[C@H](O[C@@H]6O[C@@H](C)[C@H](OC7OC(CO)C(O)C(O)C7O)[C@@H](O)[C@H]6O)C(C)(C)C5CC[C@]43C)[C@H]12` (some centres undefined), the max response was -1.78%. With `COc1cc(C(C)=O)ccc1O[C@@H]1O[C@H](CO[C@@H]2OC[C@@H](O)[C@H](O)[C@H]2O)[C@@H](O)[C@H](O)[C@H]1O`, the max response is 0.428%.

Consider `COC(=O)c1[nH]c(=O)c2ccccc2c1-c1ccc[nH]1`, for which the molecule was classed as inactive.

With `C=C1C2(C)CC3C4(C)OC(C5OC56C4=CC(=O)OC6(C)C)C3(C)C13C(=O)OC(C)C3(O)C2=O` (centres undefined), the max response is -6.5%. Regarding `O=C(O)Cn1nnc(-c2ccc(CN(CCCCOc3ccc(CN4CCCC4)cc3)CCc3ccccc3)cc2)n1`, the molecule was called inactive. As for `CC1CC2OCC3(O)CCC(O)C(C14CC(c1ccoc1)OC4=O)C23CO` (centres undefined), the call was inactive.

With `C=C(C(=O)O)[C@@H]1CC[C@H](C)[C@@H]2CC(=O)C(C)=C2C1`, the molecule was called inactive. Still for that read-out and setting: the value for `O=C(Cn1c2ccccc2c2nc3n(c(=O)c21)CCS3)N1CCCC1` was “inactive”. In the case of `O=C(O)c1ccc(NC(=O)[C@H](CC2CCCC2)n2cnc(C(F)(F)F)c2)nc1`, the max response is -11.6%. Take `COC(=O)[C@H](Cc1ccc([N+](=O)[O-])cc1)NC(=O)c1cccc2ccccc12`: the max response is -4.16%. Take `CC(=O)OCC1=CCC2C(C)(C)CCCC2(C)C12CCC(C)(CC(=O)O)O2` (centres undefined): the max response is -2.76%. Turning to `COc1cc(C(CO)C(OC2OC(CO)C(O)C(O)C2O)c2ccc(O)c(OC)c2)ccc1O` (centres undefined), the molecule was classed as inactive. Take `CCOC(=O)C1=C(N)Oc2ccc(Cl)cc2C1C(C#N)C(=O)OCC` (centres undefined): the max response was 2.77%. Turning to `O=C(O)CC1CCC(c2ccc(-c3ccc(Nc4ccc(C(F)(F)F)nc4)cn3)cc2)CC1` (centres undefined), the max response is 3.84%. As to `COC(=O)[C@@H](NC(=O)[C@H](CC(C)C)NC(=O)N(Cc1ccccc1)C[C@@H](O)[C@H](Cc1ccccc1)NC(=O)OC(C)(C)C)C(C)C`, the outcome was inactive.

Turning to `CC(O)C(O)/C=C/C=C/C(=O)O[C@@H]1C=C(C(=O)O)[C@](O)(CO)[C@@]2(C)CCCC(C)(C)[C@H]12` (some centres undefined), the max response is -15.6%. On to `CCCCCOc1ccc(-c2cc(-c3ccc(C(=O)N[C@H]4C[C@@H](O)[C@@H](O)NC(=O)C5[C@@H](O)[C@@H](C)CN5C(=O)C([C@H](O)CC(N)=O)NC(=O)C([C@H](O)[C@@H](O)c5ccc(O)c(OS(=O)(=O)O)c5)NC(=O)C5C[C@@H](O)CN5C(=O)C([C@@H](C)O)NC4=O)cc3)no2)cc1` (stereo partly drawn) (X2-[Orn(4R-OH,5R-OH)][ξThr(3R)][ξPro(4R-OH)][ξhTyr(3S-OH,4S-OH,3'-OSO3H)][ξGln(3R-OH)][X3]; lactam 1-C), for which the result was inactive.

For `CC(C)=C1CC2C(CCC2(C)O)C(C)(O)CC1=O` (centres undefined), the call was inactive. On to `C[C@]1(OC(=O)/C=C/c2ccc(O)cc2)C[C@@H](O)[C@]2(O)C=CO[C@@H](O[C@@H]3O[C@H](CO)[C@@H](O)[C@H](O)[C@H]3O)C12` (some centres undefined), for which the max response was 4.79%. As for `Cc1cc(-n2c(=O)[nH]c(=O)n(C)c2=O)ccc1Oc1ccc(SC(F)(F)F)cc1`, the max response was -0.879%. Take `C/C=C/C=C/C=C/C(=O)OC1C=C2C(O)OC(=O)[C@]2(O)[C@@]2(C)CCCC(C)(C)[C@H]12` (some centres undefined): the max response is -0.551%. As to `O=C(/C=C/c1ccc(O)cc1)OC[C@H]1O[C@@H](O/C(=C\c2ccccc2)C(=O)O)[C@H](O)[C@@H](O)[C@@H]1O`, the molecule was classed as inactive. `C=C(CO)C(=O)O[C@H]1C[C@@]23O[C@@H]2CC/C(=C/[C@H]2OC(=O)C(=C)[C@H]12)CO[C@H]3O`: the molecule was called inactive. As to `CC(C)CC(c1c(O)c(C=O)c(O)c(C=O)c1O)C1CCC(C)(O)C2CC(C(C)(C)O)CCC12C` (centres undefined), the max response is -4.35%.

Turning to `COC(=O)C1=COC(OC2OC(CO)C(O)C(O)C2O)C2C(C)C(OC(C)=O)C(OC(=O)c3ccccc3)C12` (centres undefined), the max response is -19.7%. On to `C=C1CCC2C(C)(C(=O)OC)CCCC2(C)C1CCC1=CCOC1=O` (centres undefined), for which the max response is 3.38%.

For the molecule `Cc1cc(CNC(=O)c2cc(C(=O)NCc3ccc(F)c(C)c3)ncn2)ccc1F`, the max response was 4.78%.

On to `Cc1occc1C(=O)n1ccnc1`, for which the max response is -1.62%. With `O=C(O)C1(c2ccc(-c3ccc(Cl)c(Cl)c3)c(F)c2)CC1`, the max response is 2.78%.

Take `CC(=O)OC[C@]12[C@H](OC(C)=O)[C@H](OC(=O)c3ccccc3)[C@@H]3[C@@H](OC(C)=O)[C@]1(OC3(C)C)[C@H](C)C[C@H](OC(=O)c1ccccc1)[C@@H]2OC(=O)c1ccccc1`: the call was inactive.
